An excerpt weighted towards active compounds, which were near 9.3% of everything screened.
ELG1 genotoxic: induces genotoxicity in HEK293T cells with luciferase-tagged ELG1. 1.3% of 330,000 active. Potency, µM (doses to about 46 µM), for the others: at the highest dose activity change, positive = activation, hits mostly activators. HEK293T ELG1-luciferase reporter, luminescence, 16 h; further: % of control where 0% means no effect; nearly all actives have a fitted effect of over 60% in size
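Genotoxic stress is detected as increased luminescence from luciferase-tagged ELG1 in HEK293T cells, measured with ONE-Glo after a 16 hr treatment at 37 °C.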
SMN2 splice enh: SMN2 splice variant enhancement; AID 1458; Potency, µM (highest dose often 46.1 µM), for the others: at the top dose activity change, positive = activation, hits mostly activators; HEK293 SMN2-luciferase splicing reporter, luminescence, 30-36 h; 2.8% of 210,000 active; further: % of control where 0% means no effect; nearly all actives have a fitted effect of over 55% in size
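qHTS luciferase splicing reporter: luminescence rises when SMN2 exon 7 is included in transfected HEK293 cells. Compound exposure lasted 30-36 h at 37C, with 4.5 mM final sodium butyrate as control, followed by a ONE-Glo read.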
ELG1 DNA repair: blocks ELG1-dependent DNA repair in HEK293T cells; HEK293T ELG1-luciferase reporter, luminescence, 16 h; DNA damage induced by 5-fluorouridine; Potency, µM (top dose mostly 46.1 µM), inactives show top-dose activity change, negative = inhibition, actives largely listed as inhibitors; 2.3% of 330,000 active; further: on the % scale 0 is the no-effect control and ±100 the full control effect; nearly all actives have a fitted effect of over 55% in size
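Cells (2,000 per well) received 5-fluorouridine plus test compound or DMSO and were incubated 16 hr at 37 °C, 5% CO2. Luciferase activity was read by luminescence 30 min after ONE-Glo addition; signal suppression marked inhibition of damage-induced ELG1 function.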
FLuc modulator: firefly luciferase modulation, counter-screen for miR-21 project; 6.9% of 360,000 active; Potency, µM (top dose mostly 57.5 µM), without a hit: at the highest dose activity change, negative = inhibition, usual class: inhibitors; AID 588342; purified FLuc, Km substrates, luminescence inhibition;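 further: plate controls were vehicle for no effect and reference inhibitor for full effect; nearly all actives have a fitted effect of over 55% in size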
Target sequence (P08659 whole entry, looked up): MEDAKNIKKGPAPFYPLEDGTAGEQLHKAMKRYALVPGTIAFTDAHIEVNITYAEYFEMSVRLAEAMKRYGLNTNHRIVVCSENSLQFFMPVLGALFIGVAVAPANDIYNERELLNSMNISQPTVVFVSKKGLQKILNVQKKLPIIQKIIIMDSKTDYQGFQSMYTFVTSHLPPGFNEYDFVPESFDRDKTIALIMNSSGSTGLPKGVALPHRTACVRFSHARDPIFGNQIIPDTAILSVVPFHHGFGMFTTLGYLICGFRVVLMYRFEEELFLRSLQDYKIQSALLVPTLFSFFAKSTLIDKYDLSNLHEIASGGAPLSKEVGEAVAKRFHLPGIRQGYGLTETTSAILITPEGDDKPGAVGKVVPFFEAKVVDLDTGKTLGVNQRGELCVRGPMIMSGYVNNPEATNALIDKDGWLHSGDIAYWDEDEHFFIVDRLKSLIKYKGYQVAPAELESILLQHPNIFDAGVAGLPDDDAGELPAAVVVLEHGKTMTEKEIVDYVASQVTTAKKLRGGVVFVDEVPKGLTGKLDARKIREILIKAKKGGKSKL
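Purified P. pyralis luciferase (10nM final) with 10uM D-luciferin and 10uM ATP (Km levels) in 50mM Tris acetate pH 7.5, 10mM Mg acetate, 0.01% Tween-20, 0.05% BSA; qHTS 6-point titration, ~60 µM downward; luminescence read.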
NPC1 promoter act: NPC1 promoter activation. Huh7 NPC1 promoter luciferase reporter, 24 h. 2.4% of 320,000 active. Potency, µM (series often up to 9.22 µM), for inactives: at the top dose activation, usual class: activators; further: % of control where 0% means no effect; nearly all actives have a fitted effect of over 60% in size
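Readout is luciferase luminescence, reflecting NPC1 promoter activation in stably transfected Huh7 cells after 24 h compound exposure at 37 °C in reduced-serum medium with 10% FBS.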
Rab9 prom act: activators of Rab9 promoter | Potency, µM (titrated, usually from 9.22 µM), for inactives: at the top dose activation, negative = inhibition, hits mostly activators | AID 485297 | Huh7 Rab9 promoter-luciferase reporter, luminescence, 24 h | 2.8% of 320,000 active; further: % of control where 0% means no effect; nearly all actives have a fitted effect of over 60% in size
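Huh7 cells stably carrying a Rab9 promoter-luciferase reporter, 1500 cells per well in OP-MEM I with 10% FBS, treated with compound 24 hours at 37C. Luciferase activity read by luminescence after 10 minutes with Amplite reagent.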
* marks the source's active call; other numbers are inactive results; ? = inconclusive; nt = no result given. The call rests on the fitted dose curve; in most records, active means well fitted curve in the direction sought with a large enough effect; inconclusive means small, poorly fitted or top-dose-only effect, or another doubt; inactive means no such curve, though single readings can be large; an effect the other way counts as inactive or inconclusive. Potency means the concentration at half of the fitted maximal effect.

SMILES	ELG1 genotoxic	SMN2 splice enh	ELG1 DNA repair	FLuc modulator	NPC1 promoter act	Rab9 prom act
COc1ccc(-c2c[n+]3c(n2-c2ccccc2)CCCCC3)cc1	-7.4%	-57.9%	?	2.0%	-19.5%	-19.2%
O=C(N/N=C/c1ccccc1F)NC1CCCCC1	?	?	?	23.9µM*	?	2.82µM*
CN(C(=O)COC(=O)c1ccc(=O)n(Cc2ccccc2)n1)C1CCS(=O)(=O)C1 (configuration not stated)	-0.4%	nt	25.5%	-1.4%	2.0%	0.1%
Cc1ccccc1Nc1nc(N)nc(-c2oc3ccccc3c2C)n1	?	nt	?	21.3µM*	?	2.24µM*
CCN(CC)c1ccc(-n2c(C)c(C(C)=O)c(C(C)=O)c2C)cc1	-33.5%	-33.7%	10.3µM*	-1.1%	-1.4%	-1.6%
CC(OC(=O)c1cc(S(=O)(=O)N2CCOCC2)ccc1F)C(=O)NC1CCCC1 (configuration not stated)	-0.3%	nt	19.7%	-1.3%	0.3%	-2.4%
Oc1ccc(N=Nc2n[nH]c(-c3ccc(Br)cc3)n2)cc1	5.6%	15.8µM*	?	7.57µM*	12.1%	-9.1%
Cc1ccc(-c2cnn(-c3cccc([N+](=O)[O-])c3)c2N)cc1	?	29.4%	?	12µM*	2.24µM*	3.16µM*
CCCCC(=O)Nc1cccc(C(=O)N/N=C/c2ccc(OC)cc2OC)c1	0.3%	-18.2%	-19.0%	16.9µM*	-0.9%	1.2%
CCN(CC)c1ccc(/C=N/NC(=O)Cc2cccs2)cc1	3.0%	-1.3%	13.1%	26.9µM*	11.5%	-3.3%
COc1ccc(CC(=O)Nc2nc(C)cs2)cc1OC	3.0%	-44.5%	16.4µM*	-0.5%	9.5%	-3.1%
CCCN=Cc1sc2ccc(OCC)cc2c1O	23.1µM*	2.6%	?	12µM*	?	3.16µM*
COc1ccccc1C(=O)N/C(=C/c1ccc(Br)cc1)C(=O)N1CCCC1	-1.1%	14.5%	?	-9.0%	4.2%	0.1%
CC(C)=CCOc1ccc2c(C)c(CC(=O)N3C[C@H]4C[C@@H](C3)c3cccc(=O)n3C4)c(=O)oc2c1C	2.8%	nt	-7.6%	?	4.3%	0.8%
CNS(=O)(=O)c1ccc2c3c(cccc13)C(=O)N2C	18.1%	nt	?	0.4%	-4.2%	2.9%
CCCCOc1ccc(-c2nnc(N)s2)cc1	?	20.1%	?	7.57µM*	28.0%	?
CCOc1ccccc1C(=O)NCC(=O)OCC(=O)N1CCCC1	3.9%	nt	5.1%	nt	nt	nt
COc1ccccc1-n1c(=O)c(C#N)c(-c2ccc([N+](=O)[O-])cc2)c2cc(C(=O)c3ccccc3O)cnc21	0.8%	nt	-18.8%	-7.5%	-4.5%	-3.9%
COc1ccc(NC(=O)C2CCN(S(=O)(=O)c3cn(C)cn3)CC2)cc1Cl	nt	nt	nt	-0.4%	nt	nt
C=CCc1c(Cl)nc(C)nc1NCc1ccccc1	-7.1%	nt	?	1.0%	-0.7%	0.0%
CN1CCN(C(=O)c2cccc(COc3cc(Cl)ccc3Cl)c2)CC1	?	10µM*	?	?	3.16µM*	1.12µM*
O=C(N=C1c2ccccc2CN1c1ccc(F)c(Cl)c1)c1cccnc1Cl	?	11.2µM*	?	15.1µM*	?	?
Cc1cccc(NC(=O)c2c(C)nc3ccccn23)c1	3.7%	?	?	?	22.4%	?
Cc1nn(CC(=O)Nc2cc(S(=O)(=O)N3CCOCC3)ccc2Cl)c(C)c1[N+](=O)[O-]	-3.1%	nt	?	-1.5%	-1.7%	-3.3%
O=C(N/N=C/c1cccc(OC(=O)c2ccco2)c1)c1ccc(F)cc1	?	7.0%	?	3.79µM*	0.4%	-3.7%
Cc1ccccc1COc1ccc(-c2nn[nH]n2)cc1	9.1%	nt	?	26.9µM*	4.4%	20.9%
Cc1ccc(C)c(N(CC(=O)Nc2ccc(-c3nc4ccc(C)cc4s3)cc2)S(C)(=O)=O)c1	0.8%	25.6%	9.7%	-17.1%	9.0%	-2.3%
O=C(/C=C/Nc1ccc(F)cc1)c1ccc(Br)cc1	?	12.6µM*	?	2.13µM*	2µM*	1.41µM*

Screening data (PubChem BioAssay)
